# Most compounds without a hit are left out; they make up all but 4.1% or so of the library.
# BoNT A protease = inhibitors of Botulinum neurotoxin A light chain protease. multiplex microsphere protease substrate cleavage, flow cytometry. inhibition, % at 10 µM. AID 588499. 360,000 compounds, 0.17% hits; also: plate controls were buffer without enzyme for full effect and enzyme alone for no effect
# Anthrax LF inh2 = inhibitors of Bacillus anthracis lethal factor protease; P15917; multiplex microsphere protease cleavage assay, LF; inhibition, % at 10 µM; 360,000 compounds, 0.12% hits; AID 588501; also: plate controls were buffer without enzyme for full effect and enzyme alone for no effect
# Bead autofluor = flagged as autofluorescent in microsphere protease counterscreen; compound autofluorescence counterscreen, microsphere flow cytometry; stronger effect = higher value; fluorescence intensity (no concentration beside the values); 360,000 compounds, 3.1% hits; in the data active = fluorescence intensity above about 16000; inconclusive = no clear call, values can overlap the other calls
# VHR inh abs = blocks human VHR1 dual specificity phosphatase; P51452; 290,000 compounds, 0.52% hits; AID 1654; recombinant VHR phosphatase, pNPP absorbance; inhibition, % at 13.3 µM; in the data active = inhibition above about 50%
# MazF activator = increases E. coli MazEF RNase cleavage of RNA | P0AE70 | FAM/BHQ RNA-DNA oligo cleavage fluorescence, 5 h | activation, % at 20 µM | 350,000 compounds, 0.32% hits | AID 504720; in the data active = activation above about 50%
# BoNT F protease = BoNT F light chain protease inhibition | AID 588497 | Multiplex microsphere protease cleavage assay, flow cytometry | 360,000 compounds, 0.22% hits | inhibition, % at 10 µM; in the data active = inhibition above about 35%, passing the limit was not always enough; inconclusive = no clear call, values can overlap the other calls; also: plate controls were buffer without enzyme for full effect and enzyme alone for no effect
# Numbers without * were called inactive; ? = inconclusive; nt = no result given. Rule as the data show it, unless noted: active = inhibition above about 30%; inconclusive = no clear call, values can overlap the other calls; inactive = below that.
SMILES,BoNT A protease,Anthrax LF inh2,Bead autofluor,VHR inh abs,MazF activator,BoNT F protease
Cc1cccc(N2CCN(CC(=O)Nc3ccc(S(=O)(=O)N4CCOCC4)cc3)CC2)c1C,1,-1,5852,9,2,3
COCCn1c(Cc2ccccc2)nnc1SCC(=O)N(C)C,1,1,21939*,21,3,2
COC(=O)C1=CN(C)C=C(C(=O)OC)C1c1ccc(O)c(OC)c1,?,-6,23196*,4,1,-6
N#CCCN(CCC#N)C(=O)c1ccc2c(c1)OCO2,3,-4,20717*,9,-5,4
CCC1(CC)SCCNC1=O,0,-2,3906,nt,2,-3
COCCCN=CC1=C(O)CC(C)(C)CC1=O,?,-3,23898*,6,4,-1
Cc1cccc(CCNC(=O)C2CCC(=O)N(Cc3ccc(Cl)cc3)C2)n1 (configuration not stated),0,0,5686,12,6,-5
COc1ccc(CCNC(=O)CSc2nnc(CNC(=O)c3c(F)cccc3Cl)o2)cc1OC,1,1,5648,-12,9,-1
COc1ccc2[nH]c3c(=O)n(CCCCC(=O)N4CCCC4)c(=S)[nH]c3c2c1,0,-1,23557*,18,5,0
O=C(Nc1ccccc1-c1ccccc1)c1ccc(Br)o1,-4,-22,?,20,-5,-55
Nc1ccn([C@@H]2O[C@H](CNS(=O)(=O)c3cc4ccccc4s3)[C@@H](O)[C@H]2O)c(=O)n1,0,-6,3750,nt,3,3
COC(=O)CC1(c2ccccc2)C(=O)c2ccccc2C1=O,?,0,16568*,20,8,-2
CC(C)C[C@H]1CN=C(Nc2ccccc2)N1CCCC1CCCC1,0,0,3037,55*,0,-12
Nc1c(C(=O)c2cccs2)oc2ccccc12,3,9,8717,17,1,3
Cc1csc(SCC(=O)Nc2nncs2)n1,0,0,5070,14,6,9
COC(=O)CC1(c2ccc(OC)cc2)C(=O)c2ccccc2C1=O,?,-5,4649,9,-2,?
Cc1cccnc1NC(=O)Nc1cccs1,?,-6,22281*,-2,4,-3
CCN(CC)CC(=O)NN=C(c1ccccc1)c1ccccc1,0,0,2700,6,-10,-1
O/N=C/c1cccc[n+]1CCCCCC[n+]1ccccc1/C=N/O,-3,19,3799,60*,7,-6
O=C(Nc1cccc(Br)c1)c1ccn[nH]1,-3,-4,21776*,19,1,-5
COc1ccccc1OCCn1nnc2ccccc21,-5,9,4038,5,5,-8
CCC(C)OC(=O)C1C(c2ccccc2)C(C(=O)O)C1c1ccccc1 (configuration not stated),-1,-8,10259,19,-7,-2
CN(C(=O)c1ccc(NC(=O)Cc2cccc(NC(=O)C3CCCN(C(=O)C4CCC4)C3)c2)cc1)C1CCCC1 (configuration not stated),0,0,3701,nt,-4,-7
O=C(Nc1ccccc1)c1ccc(NCCN2C(=O)CCC2=O)c([N+](=O)[O-])c1,0,-2,3328,-8,51*,-4
Cn1nc(-c2ccccc2)nc1-c1ccccc1,0,-6,3110,nt,1,-9
SMILES,BoNT A protease,Anthrax LF inh2,Bead autofluor,VHR inh abs,MazF activator,BoNT F protease
CCOc1ccc2c(S(=O)(=O)O)cccc2c1[N+](=O)[O-],0,-5,4018,nt,2,-3
Cc1ccc(C)c(N(CC(=O)N/N=C/c2ccc(-c3ccc([N+](=O)[O-])cc3)o2)S(=O)(=O)c2ccccc2)c1,50*,42*,5236,21,-15,32
COc1ccc(C(=O)N2CCN(S(=O)(=O)c3ccc(C)cc3)CC2)cc1S(=O)(=O)N1CCOCC1,0,-1,4445,7,7,-7
Oc1cccc2ccc(Nc3ccccn3)nc12,10,34*,11243,2,15,26
Cc1ccc(S(=O)(=O)N2CCOCC2)cc1C(=O)OCC(=O)NCCc1ccc(F)cc1,-1,6,3181,nt,-7,4
CC(OC(=O)c1n[nH]c2ccccc12)C(=O)NC1CCCCC1C (configuration not stated),-1,8,6748,nt,0,1
Cc1ccc(-c2ccc(S(=O)(=O)N3CCN(C)CC3)cc2)cc1,1,-2,21880*,40,-8,1
CCc1ccccc1NC(=O)c1cnccn1,-2,0,21346*,0,0,-4
Cc1ccc(C2C=CC(C#N)=CN2Cc2ccccc2)cc1 (configuration not stated),0,-9,6828,nt,nt,2
CCOC(=O)c1ccccc1NC(=O)Cc1ccccc1OC,-3,1,20686*,26,-8,-4
COc1ccc(C(=O)NC2CCN(CC(=O)N3CCCCC3)CC2)cc1,0,8,3411,31,1,10
COCc1c(C(=O)N(C)Cc2ccccc2N2CCCC2)oc2ccccc12,-2,?,?,nt,-1,6
O=C(c1cccc(S(=O)(=O)N2CCOCC2)c1)N1CCCC1,0,-7,6830,21,1,-12
COc1cc(/C=C2/N=C(C3CCCCC3)OC2=O)cc(OC)c1OC,?,-4,20975*,23,3,1
CC1(C)CC(=O)C(N=Nc2cc3c(cc2[N+](=O)[O-])OCCO3)=C(O)C1,0,-7,3229,17,93*,-2
Cc1cccc(NC(=O)Cn2cccc2)c1,-2,-2,20306*,48,4,-2
COCCn1c(SCC(=O)Nc2ccc(OC)cc2OC)nc2ccccc2c1=O,-1,0,3306,51*,4,?
Cc1ccc(-c2noc(CSc3nnc(Cc4ccccc4)n3-c3ccc(Cl)cc3)n2)cc1,0,-5,8330,16,-9,-5
COc1cccc(NC(=O)NC2CCN(Cc3nnnn3Cc3ccc(F)cc3)CC2)c1,-2,5,10898,22,5,-6
CSc1cccc(CN2CCC(CCC(=O)NC3CC3)CC2)c1,-4,0,3068,51*,-23,?
C[C@H]1CN([C@@H](C)CO)C(=O)CCCn2cc(nn2)CO[C@@H]1CN(C)C(=O)NC1CCCCC1,0,-10,6009,nt,nt,-3
O=C(CNC(=O)Cc1cccc2ccccc12)NCc1ccc(F)cc1,-1,-2,4918,15,-16,-6
CNc1nc(NCc2ccccc2)c2ccccc2n1,-2,5,3902,-2,30,-2
COC(=O)C1CCN(C(=O)c2ccc(SC)cc2OC)CC1,?,0,20634*,17,1,-3
CC1=C(C#N)C(NC(=O)c2ccc(C)cc2)(C(F)(F)F)C(=O)N1 (configuration not stated),6,0,19042*,20,4,5
Cc1cccc(N2CCN(S(=O)(=O)c3ccc4c(c3)CCN4C(=O)CCC(=O)O)CC2C)c1 (configuration not stated),0,-4,5547,54*,-1,-3
Cc1ccccc1NS(=O)(=O)c1nnc(NC(=O)C(C)C)s1,-1,-1,3761,-12,13,4
